Bioassay records deposited in PubChem BioAssay by Buhrlage Lab, Dana-Farber Cancer Institute and Novartis Institutes for BioMedical Research (Cambridge, Mass).
Only some compounds are listed: those with a hit (about 14% of all), similar ones and a draw of the others.
USP17 inh – inhibitors of human USP17 deubiquitinase; Ubiquitin carboxyl-terminal hydrolase 17-like protein 5 (Homo sapiens), A8MUK1; purified USP17, Ub-rhodamine cleavage fluorescence, 3 h; inhibition, % at 50 µM; 47,000 tested, 6.5% active
Target sequence (A8MUK1 whole entry, looked up): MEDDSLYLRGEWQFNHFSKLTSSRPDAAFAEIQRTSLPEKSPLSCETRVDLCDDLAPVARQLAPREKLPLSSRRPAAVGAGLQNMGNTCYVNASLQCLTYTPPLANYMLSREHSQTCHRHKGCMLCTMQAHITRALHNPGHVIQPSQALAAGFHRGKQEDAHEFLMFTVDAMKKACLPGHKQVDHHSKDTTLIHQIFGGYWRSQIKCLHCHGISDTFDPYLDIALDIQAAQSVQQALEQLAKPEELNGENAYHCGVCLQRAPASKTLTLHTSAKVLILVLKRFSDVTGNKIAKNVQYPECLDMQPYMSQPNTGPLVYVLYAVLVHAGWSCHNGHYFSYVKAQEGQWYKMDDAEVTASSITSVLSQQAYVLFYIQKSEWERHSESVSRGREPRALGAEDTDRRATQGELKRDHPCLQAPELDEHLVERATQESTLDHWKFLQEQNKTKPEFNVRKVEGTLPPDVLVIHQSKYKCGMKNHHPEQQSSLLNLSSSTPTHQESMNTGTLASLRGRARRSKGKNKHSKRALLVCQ
USP30 inh – inhibitors of human USP30 deubiquitinase; 47,000 tested, 5.3% active; purified USP30, Ub-rhodamine cleavage fluorescence; inhibition, % at 25 µM; Ubiquitin carboxyl-terminal hydrolase 30 (Homo sapiens), Q70CQ3
USP8 inh – inhibitors of human USP8 deubiquitinase; AID 1645853, 2021; purified USP8, Ub-rhodamine cleavage fluorescence, 30 min; 47,000 tested, 4.2% active; inhibition, % at 20 µM; Ubiquitin carboxyl-terminal hydrolase 8 (Homo sapiens), P40818
USP10 block – inhibitors of human USP10 deubiquitinase. Ubiquitin carboxyl-terminal hydrolase 10 (Homo sapiens), Q14694. purified USP10, Ub-rhodamine fluorescence, 60 min. inhibition, % at 20 µM. 47,000 tested, 1.1% active. AID 1645856, 2021
USP28 block – inhibitors of human USP28 deubiquitinase. Ubiquitin carboxyl-terminal hydrolase 28 (Homo sapiens), Q96RU2. purified USP28, Ub-rhodamine cleavage fluorescence, 30 min. inhibition, % at 25 µM. 47,000 tested, 3% active
* = called active by the depositor; · = no result given. Rule as the data show it: active = inhibition above about 30%; inactive = the rest.

SMILES	USP17 inh	USP30 inh	USP8 inh	USP10 block	USP28 block
COCCNS(=O)(=O)c1ccc2c(c1)CCN2C(=O)C1CCC1	3	0	0	0	6
Cc1ccc(C(=O)OC(C)C(=O)Nc2sccc2C(N)=O)cc1C (centres undefined)	-31	-93	-1	-15	-20
CCc1oc2cc(O)ccc2c(=O)c1-c1ccc2c(c1)OCCO2	-12	5	6	3	36*
O=C(Cc1cc(-c2ccccc2)on1)NCc1ccc(Cl)cc1	4	16	36*	12	1
Cc1ccc(Nc2nc3c(S(=O)(=O)c4ccc(C(C)C)cc4)nnn3c3ccccc23)cc1	21	6	4	0	2
Cc1nc(-c2noc3ccc(C(=O)NCCc4cccnc4)cc23)co1	-3	3	0	0	-6
CCN(CCCNC(=O)c1cnc(Nc2ccccc2OC)c2ccccc12)c1cccc(C)c1	-14	·	-1	0	·
CCN1C(=O)C2CN(C(=O)c3ccc(F)c(C(F)(F)F)c3)CCN2C1=O (centres undefined)	-12	-7	0	2	-12
Cn1c(C(=O)NCCc2c[nH]c3ccccc23)cc2sccc21	11	-1	-90	3	39*
c1csc(Cn2cccc2)c1	-10	-49	-20	-6	-6
COc1ccccc1-c1nnc(NC(=O)Cc2ccc(SC)cc2)o1	2	0	-165	5	7
COc1ccc(CCNC(=O)C(=O)c2c(C)n(C)c3ccccc23)cc1OC	48*	0	-81	0	5
Cc1ccccc1CNC(=O)C1CCN(C2=NS(=O)(=O)c3ccccc32)CC1	12	32*	18	-4	6
CSc1ncc(C(=O)NC(C)c2ccccc2)c(-c2ccccc2)n1 (centres undefined)	60*	23	21	1	8
O=C(Nc1ncc2c(n1)CC(c1ccc(Cl)cc1)CC2=O)c1ccco1 (centres undefined)	15	-1	14	-1	4
CC(C)C(N)c1nnc2n1CCN(C(=O)c1ccc3c(c1)OCO3)C2 (centres undefined)	10	29	-6	2	19
Cc1ccc2nc(NC(=O)CN3CCC(C(N)=O)CC3)sc2c1	6	19	1	0	3
CCCc1cc(=O)oc2cc(OCC(=O)NCc3ccccn3)ccc12	61*	60*	29	5	17
Cc1cn[nH]c1C1CCN(C(=O)c2cc(C3CCCCC3)no2)C1 (centres undefined)	0	8	2	3	1
CCn1cnc2c(-c3ccccc3)cn(CC(=O)NCc3ccc(F)cc3)c2c1=O	0	-76	14	-7	-23
Cc1ccc(NC(=O)CSc2nnc(Cc3cccc4ccccc34)n2C)c(C)c1	39*	27	-33	-3	49*
CCc1ccc(C2c3c(-c4cc(C)cc(C)c4O)n[nH]c3C(=O)N2Cc2cccnc2)cc1 (centres undefined)	15	3	74*	15	-2
COc1ccc(-c2cc(C(C)=O)c(C)n2CCC(=O)NC2CCCCCC2)cc1	-7	-10	-9	-1	-4
Cc1ccc(C)c(NC(=O)Cn2ccc3ccn(C)c3c2=O)c1	46*	-4	5	0	0
CCCc1cc(C(=O)NC[C@H]2C[C@@]3(C)[C@@H](O)CCCC[C@H]3N2C(C)=O)n(C)n1	15	18	15	0	1
SMILES	USP17 inh	USP30 inh	USP8 inh	USP10 block	USP28 block
COc1cccc(Nc2nc3ccncc3n(Cc3ccccc3)c2=O)c1	-11	-51	-101	-3	-9
Cc1cccc(C(=O)Nc2nc3c(s2)CCC3)c1	0	13	5	-12	38*
O=C(NC1CCCCC1)C(c1ccccc1)N(C(=O)c1cccs1)c1ccc2c(c1)OCO2 (centres undefined)	2	12	12	3	-6
CC1CC(=O)Nc2cc(S(=O)(=O)CCC(=O)N3CCCCC3)ccc2S1 (centres undefined)	-27	-55	-23	-2	-14
COc1ccc(NC(=O)COc2ccccc2C#N)cc1S(=O)(=O)Nc1ccccc1Cl	22	-64	-6	10	-17
CC(=O)Nc1cccc(NC(=O)CSc2ccc(-c3ccc4c(c3)OCO4)nn2)c1	30	33*	33*	19	3
CCCn1c(NC(=O)c2cccnc2)nc2ccccc21	17	-5	3	0	31*
O=C(NC1CCCCCC1)c1ccc(N2CCOc3ccccc32)s1	-17	-80	-19	5	-15
CCOC(=O)c1csc(-c2cc(C)on2)n1	6	7	9	2	4
Cc1cc(O)c2c(=O)c3c(O)cccc3oc2c1O	37*	28	6	5	6
CCN1CCc2nc(-c3ccc(F)cc3)n(CC(=O)N(CC)c3ccccc3)c(=O)c2C1	-6	-101	48*	-3	-26
CC(C)c1nc2sc3c(N(CCO)CCO)ncnc3c2c2c1COC(C)(C)C2	10	60*	5	-6	19
CC(C)(C)n1ncc2c(=O)n(Cc3cccc([N+](=O)[O-])c3)cnc21	-22	11	1	2	79*
O=C(Nc1ccc(Cl)cc1)C1CCCN(c2ncnc3nc[nH]c23)C1 (centres undefined)	39*	-31	28	3	-10
CCOC(=O)c1cc2c(ccn2C)n1CC(=O)N(Cc1ccccc1)c1ccc(F)cc1	24	-218	39*	-16	-34
Cc1cccc(NC(=O)CSc2ccc(-c3nc(C)no3)cn2)c1	-14	-81	-9	-2	-22
COc1ccc(-c2cc(C(=O)N3CCN(c4ccccn4)CC3)[nH]n2)cc1	46*	11	14	4	21
CCN(C(=O)Cc1ccccc1OC)c1nc2c(s1)CCc1occc1-2	37*	11	-93	-13	18
Cc1ccc2[nH]c3c(=O)n(Cc4cccnc4)cnc3c2c1	34*	17	-3	0	7
COc1ccc(-c2nc3[nH]c(=O)cc(NC(=O)Cc4ccccc4)n3n2)cc1	-60	-111	60*	0	-50
CCCn1c2ccccc2n2cc(-c3ccc(-c4ccccc4)cc3)nc12	34*	2	81*	-5	17
COc1ccc2c(c1)C[C@@H](c1cccnc1)N[C@H]2c1ccccn1	1	3	-10	-4	3
COc1ccc2c(c1)[nH]c1c(N3CCSCC3)ncnc12	-5	0	12	1	-4
Cc1ccc(NC(=O)c2nnn(-c3cccc(F)c3)c2C)cc1C	13	12	16	3	20
COc1cccc(NC(=O)Nc2ccc(CCc3nc4ccccc4[nH]3)cc2)c1	42*	8	-11	13	66*
O=C1CC(c2ccc(O)cc2)c2c(nc(-c3ccccc3)[nH]c2=O)N1 (centres undefined)	35*	·	8	2	·
